Data: PubChem BioAssay AID701 (PCMD, 2007)
Out of some 33,000 compounds screened, about 70 (0.2%) were called active. Cut-off read from the data, not from the text of the source: active = inhibition above about 30%; inactive = the rest. Not all results are given here.

target: Coagulation factor XII (Homo sapiens) (UniProt P00748); assay: human FXIIa protease inhibitors, primary screen, biochemical, single well (AID 701); settings: purified human FXIIa, AMC substrate fluorescence, 2 h; at 10 µM; active compounds read high;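 note: 0% = enzyme with vehicle only and 100% = no enzyme blank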
Sequence (P00748 20-372 limits assumed): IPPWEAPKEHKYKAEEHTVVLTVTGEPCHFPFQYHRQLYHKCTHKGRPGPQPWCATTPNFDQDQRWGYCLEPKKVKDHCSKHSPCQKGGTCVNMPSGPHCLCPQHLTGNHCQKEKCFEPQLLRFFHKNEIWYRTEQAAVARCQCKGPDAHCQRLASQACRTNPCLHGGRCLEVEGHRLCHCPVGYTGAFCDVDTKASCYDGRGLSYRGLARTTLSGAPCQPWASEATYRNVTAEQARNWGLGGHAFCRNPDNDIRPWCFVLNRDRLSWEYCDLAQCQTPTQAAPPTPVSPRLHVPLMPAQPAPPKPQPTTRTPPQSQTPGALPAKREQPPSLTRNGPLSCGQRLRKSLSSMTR
Sequence (P00748 373-615 limits assumed): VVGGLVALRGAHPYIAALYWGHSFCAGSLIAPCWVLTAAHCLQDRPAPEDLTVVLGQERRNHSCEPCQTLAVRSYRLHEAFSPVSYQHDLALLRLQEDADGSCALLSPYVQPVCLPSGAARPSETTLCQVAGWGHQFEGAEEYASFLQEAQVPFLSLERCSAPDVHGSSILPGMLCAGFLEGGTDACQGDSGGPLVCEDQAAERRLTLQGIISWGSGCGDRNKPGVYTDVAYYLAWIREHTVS

inhibition, inactive:
COc1cc2c(cc1OC)C(C(=O)NCc1ccco1)C1c3ccccc3CCN1C2=O (stereo unspecified) 7.77%
COCCN(C(=O)c1ccco1)c1nnc(-c2ccc(OC)cc2)s1 7.18%
CCCCN1C(=O)CC(N2CCOCC2)C1=O (stereo unspecified) 4.3%
Cc1cccc(NC(=O)Cn2cc(C(=O)c3ccco3)c3ccccc32)c1 -10.1%
Cc1ccc(N(CC(=O)Nc2cc(C)cc(C)c2)S(=O)(=O)c2cccc3nonc23)cc1 17.2%
COc1ccc(-c2cc3nc(C)c(CCC(=O)NC(C)CCc4ccco4)c(C)n3n2)c(OC)c1 (stereo unspecified) -1.94%
CC1=C(C(N)=O)C(c2sccc2C)n2nnnc2N1 (stereo unspecified) 3.63%
CCOC(=O)c1nnn(-c2nonc2-n2cccc2)c1CN1CCC(C(=O)OCC)CC1 0.91%
O=C(CC1(O)C(=O)N(CN2CCOCC2)c2ccccc21)c1ccccc1 (stereo unspecified) -13.4%
CCOCCCNC(=O)C(NC(=O)c1ccc(=O)[nH]c1)c1ccc(C)cc1 (stereo unspecified) -13.5%
CC(O)CN(Cc1ccc(Cl)cc1)CC(C)O (stereo unspecified) 4.36%
COc1ccc(N(CC(=O)NC2CCCCC2)S(=O)(=O)c2c(C)[nH]c(=O)[nH]c2=O)cc1 6%
CC(=O)N1CCCc2cc(S(=O)(=O)CCC(=O)N3CCN(c4ccccc4)CC3)ccc21 -16.3%
O=C1CSC(c2cccc(F)c2)N1c1ccc(O)cc1 (stereo unspecified) 20.5%
CC(=O)c1c(C)[nH]c(C(=O)NCc2ccc(C)cc2)c1C 5.44%
Cn1c(=O)n(CCc2ccccc2)c(=O)c2c1nc1n2CCCN1c1ccccc1 -0.18%
O=C1CSC(c2ccc(Cl)cc2)N1 (stereo unspecified) -6.79%
OC(COc1cccc(OCC(O)CN2CCCC2)c1)CN1CCCC1 (stereo unspecified) 1.91%
COc1cccc(NC(=O)Cc2ccc(C)cc2)c1 3.98%
COc1cc(CC(=O)NCc2cccs2)cc(OC)c1OC 12%
Brc1ccc(Nc2c3c(nc4ncnn24)CCC3)cc1 -0.85%
CCN1CCN(C(c2cccnc2)c2cc(Cl)c3cccnc3c2O)CC1 (stereo unspecified) 11.8%
O=S(=O)(NCCNS(=O)(=O)c1ccccc1)c1ccccc1 15.1%
CCC(=O)NC(Nc1cc(C)ccn1)(C(F)(F)F)C(F)(F)F 5.79%
CCCNC(=O)c1ccccc1NC(=O)CSCc1ccc(OC)cc1 0.92%
CCCNC(=O)CN(Cc1ccccc1F)S(=O)(=O)c1ccc(C)cc1 16.6%
CC(=O)Nc1ccc(S(=O)(=O)N2CCSCC2)cc1 3.77%
Cc1cc(SCC(=O)c2ccccc2)nc(SCC(=O)c2ccccc2)n1 -15.6%
Cc1ccc(CCN2CC(C(=O)O)CC2=O)cc1 (stereo unspecified) 9.91%
O=C(NCCc1ccccc1)c1ccc(OCCOc2ccccc2)cc1 5.87%
CCOC(=O)c1[nH]cnc1C(=O)NC1CCCCC1 1.72%
COCCn1c(SCc2nc3cc(OC)c(OC)cc3c(=O)[nH]2)nnc1-c1ccncc1 3.73%
Cn1nnnc1SCC(=O)Nc1ccccc1C(=O)NC1CC1 -1.23%
O=S(=O)(N1CCCCC1)N1CCNCC1 4.16%
Cc1cc(C(=O)OC(C)C(=O)Nc2cccc(S(=O)(=O)N3CCOCC3)c2)c(C)o1 (stereo unspecified) 8.04%
CCn1c(SCC(=O)Nc2ccc(OC)c(OC)c2)nnc1-c1c[nH]c2ccccc12 5.25%
COc1cc(OC)cc(-c2cc3nc(C4CCN(C(=O)OC(C)(C)C)CC4)cc(=O)n3[nH]2)c1 -5.3%
COc1ccc(C2=NOC3(CC(=O)N(c4ccc(Cl)cc4)C3=O)C2)c(OC)c1 (stereo unspecified) -13.9%
Cc1cccc(-n2ncc3c(N4CCc5ccccc54)ncnc32)c1 4.16%
Cn1ccs/c1=N\S(=O)(=O)c1ccc(C(C)(C)C)cc1 6.13%
CC(CN1CCOCC1)c1ccccc1 (stereo unspecified) 7.84%
CCn1c(=O)c(=O)n(CC)c2cc(S(=O)(=O)N3CCc4ccccc43)ccc21 8.33%
COc1ccc(OCCCON2C(=O)c3ccccc3C2=O)cc1 3.44%
Cc1ccc(OCC(=O)N/N=C\c2ccco2)c(C)c1 5.38%
CCOCCOC(=O)C1=C(C)N(C)C(=O)NC1c1ccccc1F (stereo unspecified) 2.69%
O=C(NCc1ccccc1)C1CCCN(S(=O)(=O)c2cccs2)C1 (stereo unspecified) 3.39%
O=C(Nc1cc(-c2nn(CC(=O)N3CCCCC3)c(=O)c3ccccc23)ccc1N1CCOCC1)c1ccc(Cl)cc1 -11%
CC1CCCCC1NC(=O)C1CCCN1S(=O)(=O)c1cccc2nsnc12 (stereo unspecified) 10.7%
CC1CC(C)CN(C(=O)CSc2nnc(CSc3ncccn3)n2C)C1 (stereo unspecified) 1.36%
CCn1c(C)nc2cc(C(=O)NNS(=O)(=O)c3ccc(C)cc3C)ccc21 5.64%
COc1ccc(-n2c(C)csc2=S)cc1 1.97%
CCCCCN1CC(O)=C(c2ccccc2)C1=N -12.2%
O=C(Nc1cc2ccccc2oc1=O)C1CCCCC1 6%
Cc1nnc(SCC(=O)N2CCc3ccccc3C2)s1 -10.1%
Cc1ccc(CNC(=O)CCNS(=O)(=O)c2cccc3nonc23)cc1 7.33%
Cc1ccc(-n2c(CNc3ccc(F)cc3)nnc2SCC(=O)N2CCOCC2)cc1 0.69%
CCOC(=O)c1c(NC(C)=O)sc2c(O)c(Br)ccc12 5.45%
CCOC(=O)CN(Cc1ccc(OC)c(OC)c1)S(=O)(=O)c1ccc(OC)cc1 8.43%
CS(=O)(=O)N(CC(=O)N1CCN(Cc2ccccc2)CC1)c1ccc2c(c1)OCCO2 21.1%
COc1ccc(C2C(C#N)=C(/N=C/N3CCOCC3)OC3=C2C(=O)CC(C)(C)C3)cc1OC (stereo unspecified) 8.48%
COC(=O)CSc1snnc1-c1ccc(Cl)c(Cl)c1 5.67%
